SARS PLP yeast – blocks SARS-CoV papain-like protease in a yeast assay; Potency, µM (series often up to 32.9 µM), inactives show top-dose activity, positive = growth rescue, most hits filed as activators; 0.19% of 330,000 active; S. cerevisiae expressing SARS-CoV PLpro, growth rescue; AID 485353; calls by dose curve; note: 0% is about no effect; nearly all actives have a fitted effect of over 55% in size
Sm TGR block – inhibitors of Schistosoma mansoni thioredoxin glutathione reductase | Q962Y6 | purified TGR, DTNB reduction, TNB absorbance 405 nm | Potency, µM (doses to about 114 µM), inactives show top-dose activity change, negative = inhibition, hits mostly inhibitors | 3% of 360,000 active; active = well fitted inhibition curve with a large enough effect; inconclusive = small, poorly fitted or top-dose-only effect; inactive = no such curve, though single readings can be large or run the other way; note: % is set by controls: 0 for no effect and ±100 for the full control effect; nearly all actives have a fitted effect of over 60% in size
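TGR 20 nM + NADPH 100 uM (dispensed conc.), cpd preinc 15 min RT; start with NADPH (500 uM addition) then DTNB (15 mM addition). Kinetic TNB absorbance, 405 nm filter. Four-parameter Hill fit across titration.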
An asterisk follows results filed as active; ? = inconclusive; · = no result shown. Hits are enriched below; roughly 3% of the tested compounds scored in any of these assays. Potency is the fitted concentration of half-maximal effect.

SMILES	SARS PLP yeast	Sm TGR block
COc1ccccc1Cn1ccn(Cc2c(F)cccc2Cl)c(=O)c1=O	·	8%
CNc1ccc(Br)cc(C(=O)/C=C/c2cc(OC)ccc2OC)c1=O	?	3.2µM*
CC1CCN(c2cc3c(cc2F)c(=O)c(S(=O)(=O)c2cccc(Cl)c2)cn3Cc2ccccc2)CC1	·	0%
Cc1cccc(N(Cc2cc(=O)[nH]c3ccccc23)C(=O)CCl)c1	1%	?
C/C(=N/Nc1ccc(C)cc1)C1(C)N(O)C(C)(C)C(c2ccco2)=[N+]1[O-] (stereo not drawn)	3%	10µM*
Cc1ccc(-n2c([O-])nc(-[n+]3ccccc3)c2C=O)cc1	5%	40µM*
Cc1ccc(OCC(=O)N/N=C/c2ccco2)cc1	-8%	-14%
COc1cc(C2Nc3cccc4cccc(c34)N2)cc(OC)c1O	-5%	?
COc1ccc(-c2nc3sc(CCNC(=O)c4cc(OC)c(OC)c(OC)c4)c(C)n3n2)cc1	·	11%
CC1(C)CC(=O)C(C(C#Cc2ccccc2)C2=C(O)CC(C)(C)CC2=O)=C(O)C1	1%	4µM*
O=S(=O)(NCCc1nnc2ccc(SCc3ccccc3Cl)nn12)c1ccccc1	·	1%
CCOC(=O)C1=C(C)N=C2c3ccccc3C(=O)C2C1c1ccc(Cl)cc1 (stereo not drawn)	-12%	-9%
CN(C)Cc1c(O)ccc2ccccc12	-1%	1.1µM*
CC1CCCC(NC(=O)COC(=O)/C=C/c2ccco2)C1C (stereo not drawn)	-2%	45µM*
CN1CCc2c(sc3nc(SCC(N)=O)n(-c4ccccc4)c(=O)c23)C1	-3%	?
COc1ccc(CCNC(=O)c2sc3nc4n(c(=O)c3c2C)CCCC4)cc1OC	·	35µM*
CCCOc1ccc(C(=O)N(Cc2cccs2)c2ccc(C)cc2)cc1	·	3%
Cc1ccc(S(=O)(=O)NCCSc2nnnn2-c2ccc(Cl)c(C(=O)O)c2)cc1	·	-8%
Oc1cccc(NC(=S)Nc2cccnc2)c1	4%	50µM*
COc1ccc(Cn2c(CCC(=O)Nc3cc(OC)c(OC)c(OC)c3)nc3cccnc32)cc1	·	-4%
COc1ccc(NC(=S)Nc2cccc([N+](=O)[O-])c2)cc1	-6%	20µM*
CCCOc1ccc(C2=NNC(=O)CC2)cc1	-1%	4%
Cc1cc(C)nc(-n2nc(C)cc2NC(=O)CN2CCCC(C)C2)n1 (stereo not drawn)	2%	25µM*
CC(C)(C)C1CCc2nc(NC(=O)c3cccc(Cl)c3)sc2C1 (stereo not drawn)	·	-17%
CCCOc1cccc(C(=O)NC(=S)Nc2ccccc2)c1	28%	?
SMILES	SARS PLP yeast	Sm TGR block
Cc1cc(C)nc(NC(=O)CSc2nc3ccccc3s2)n1	-4%	-1%
CC1CCN(c2ccc(-c3cccc(NS(=O)(=O)c4ccc(F)cc4F)c3)nn2)CC1	·	-6%
CCOc1ccc(CCNC(=O)CS(=O)(=O)Cc2nc(-c3cccc(Cl)c3)oc2C)cc1	·	-32%
COCCCNC(=O)/C(C#N)=C/c1c(N2CCN(c3ccccc3)CC2)nc2c(C)cccn2c1=O	0%	35µM*
O=C1CS(=O)(=O)C2(C(=O)N(Cc3ccccc3Cl)c3ccccc32)N1c1ccc(F)cc1 (stereo not drawn)	·	10%
Cc1ccc(S(=O)(=O)NCCc2nnc3ccc(SCc4ccc(F)cc4)nn23)cc1	·	-5%
CC(C)COc1ccc(Cc2cnc(N)nc2N)cc1	-3%	-2%
CCc1ccccc1NC(=O)C(=O)NCCCN1CCOCC1	·	1%
COc1ccc(-n2c(=O)c3c4c(sc3n(C)c2=O)CN(C(C)=O)CC4)cc1	·	3%
O=C(NC1CC1)C1=C[C@H](C2CCCCC2)C[C@H](OCc2ccc(CO)cc2)O1	-3%	-5%
O=c1c(CN2CCN(Cc3ccccc3)CC2)coc2ccc(Cl)cc12	-3%	7.1µM*
Cc1cc(Cl)ccc1NC(=O)c1cccc(NC(=O)N2CCSc3ncccc32)c1	·	4%
N#Cc1nc(COc2ccccc2)oc1NCCN1CCOCC1	-2%	41%
O=C(Nc1ccc2nc(SCCOc3ccccc3Cl)sc2c1)c1cccs1	·	0%
Cc1cc(C)cc(OCC(=O)N2N=C(C(F)(F)F)CC2(O)C(C)(C)C)c1 (stereo not drawn)	-21%	50µM*
CC(C)N(Cc1nc(-c2ccc(Cl)cc2)no1)C(=O)c1ccco1	·	9%
Cc1ccc(-c2nc(CN(C)C)cc(CN(C)C)c2O)cc1	-3%	?
Cc1ccccc1-c1nn2c(=O)cc(CN3CCN(C(=O)c4ccc(C(C)(C)C)cc4)CC3)nc2s1	·	-13%
COc1cc(-c2noc(-c3ccc(NCCc4ccccc4)c([N+](=O)[O-])c3)n2)cc(OC)c1OC	·	-6%
CCc1nnc(NC(=O)C(CC)c2ccccc2)s1 (stereo not drawn)	9%	2%
O=c1c2ccccc2nc(N2CCN(c3cccc(Cl)c3)CC2)n1-c1ccccc1	·	2%
Cc1ccc(S(=O)(=O)CCC(=O)Nc2ccc3c(c2)OCO3)cc1	-7%	-2%
O=C(Cn1c(=O)ccc2cc(S(=O)(=O)N3CCCC3)ccc21)Nc1ccc(Cl)cc1	·	0%
O=C(O)c1ccc(NC2=C(n3nnc4ccccc43)C(=O)c3ccccc3C2=O)cc1	1%	7.1µM*
Fc1cccc(Cl)c1CNc1n[nH]c(-c2ccco2)n1	·	-7%
SMILES	SARS PLP yeast	Sm TGR block
Oc1ccc(NCc2cccc(OCc3ccc(F)cc3)c2)cc1	-3%	28µM*
O=C(O)C(c1ccccc1)N1C(=O)/C(=C\c2ccc(-c3ccccc3Cl)o2)SC1=S (stereo not drawn)	0%	14µM*
CC1=C/C(=N\OS(=O)(=O)c2ccccc2)C(C)=CC1=O	-46%	45µM*
O=C(/C=C/c1ccco1)NCC1(c2ccccc2)CCCC1	-16%	7.9µM*
Cc1nc2ccc(S(=O)(=O)NCC(=O)N3CCc4ccccc4C3)cc2s1	-1%	-9%
CCOC(=O)CSc1nc2c(c(-c3ccc(C)o3)c1C#N)CCCC2	0%	45µM*
CCCc1ccc(Oc2cc(Cl)nc(N)n2)cc1	-5%	5%
Cc1sc(NC(=O)c2ccco2)c(C(c2ccccc2)N2CCC(C)CC2)c1C (stereo not drawn)	3%	-18%
CCN1CCN(Cc2c(O)ccc3c(C)c(-c4ccccc4)c(=O)oc23)CC1	·	1%
O=C(CSc1nc2c([nH]c3ccccc32)c(=O)n1-c1cccc(C(F)(F)F)c1)N1CCc2ccccc21	·	0%
O=S(=O)(c1ccc(Cl)cc1)c1snnc1-c1ccccc1	-33%	13µM*
CCOC(=O)c1ccc(NC(=O)c2c(NCc3cccs3)sc3c2CCCCC3)cc1	·	14µM*

Compound activity from PubChem BioAssay.
